Screening results deposited in PubChem by National Center for Advancing Translational Sciences (NCATS).
GLS inh: blocks human kidney-isoform glutaminase activity; O94925; GLS enzymatic activity, qHTS titration; Potency, µM (series often up to 45.5 µM), without a hit: at the highest dose activity change, negative = inhibition, hits mostly inhibitors; hit rate 0.21% among 410,000; AID 624170; further: on the % scale 0 is the no-effect control and ±100 the full control effect
Target sequence (O94925 whole entry, looked up, canonical isoform): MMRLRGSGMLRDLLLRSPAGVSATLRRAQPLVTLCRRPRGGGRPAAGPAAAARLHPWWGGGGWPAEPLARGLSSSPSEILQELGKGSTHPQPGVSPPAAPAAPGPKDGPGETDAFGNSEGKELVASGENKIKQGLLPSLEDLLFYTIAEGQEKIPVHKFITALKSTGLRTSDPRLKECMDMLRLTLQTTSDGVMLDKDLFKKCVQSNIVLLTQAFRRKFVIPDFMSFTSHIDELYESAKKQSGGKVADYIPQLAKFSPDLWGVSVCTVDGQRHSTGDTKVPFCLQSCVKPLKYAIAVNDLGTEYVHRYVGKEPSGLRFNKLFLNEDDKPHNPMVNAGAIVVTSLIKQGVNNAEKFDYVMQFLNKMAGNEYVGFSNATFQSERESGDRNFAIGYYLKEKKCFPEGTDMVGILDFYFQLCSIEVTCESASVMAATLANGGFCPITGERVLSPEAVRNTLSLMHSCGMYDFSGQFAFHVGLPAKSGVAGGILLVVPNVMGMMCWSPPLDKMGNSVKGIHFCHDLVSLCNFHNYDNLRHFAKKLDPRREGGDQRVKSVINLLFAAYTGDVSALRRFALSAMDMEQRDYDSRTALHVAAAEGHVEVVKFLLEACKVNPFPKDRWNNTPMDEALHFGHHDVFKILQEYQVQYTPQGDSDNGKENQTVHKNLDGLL
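Assay buffer: 45 mM KH2PO4 pH 8.2, 0.02% Tween-20. hKGA acts on L-glutamine (1 mM solution added); product glutamate is reported by an oxidase/peroxidase Amplex Red coupling, with fluorescence taken at baseline and 30 min.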
BAZ2B inh: BAZ2B (human) inhibition; AID 504333; Potency, µM (doses to about 114 µM), inactives show at the top dose activity change, negative = inhibition, actives largely listed as inhibitors; AlphaScreen BAZ2B-H3K14Ac peptide displacement; hit rate 4.4% among 360,000; further: on the % scale 0 is the no-effect control and ±100 the full control effect; nearly all actives have a fitted effect of over 60% in size
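Inhibition is scored as reduced AlphaScreen emission. The BAZ2B/b-H3(5-23)K14Ac complex (50 nM each) in PBS pH 7.4, 0.01% Tween-20 meets compound (up to 110 uM) for 30 min at RT before bead addition.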
HP1b binding inh: blocks HP1-beta chromodomain binding to methylated histone tails. P83916. AlphaScreen HP1-beta / biotin-H3K9me3 peptide binding. Potency, µM (highest dose often 114 µM), for the others: top-dose activity change, negative = inhibition, usual class: inhibitors. hit rate 0.56% among 390,000; further: nearly all actives have a fitted effect of over 70% in size
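Compound inhibition of the preformed complex between 50 nM HP1-beta and 50 nM biotinylated H3K9me3 peptide was read by AlphaScreen. Buffer was PBS pH 7.4 with 0.01% Tween-20. Incubations ran 30 min at room temperature, with 10 ug/mL donor/acceptor beads.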
G9a block: G9a (human) methyltransferase inhibition; G9a H3K9 monomethylation, AlphaScreen, 2 h; Potency, µM (top dose mostly 102 µM), for inactives: top-dose activity, negative = inhibition, most hits filed as inhibitors; hit rate 8.8% among 350,000; AID 504332; further: on the % scale 0 is the no-effect control and ±100 the full control effect; nearly all actives have a fitted effect of over 75% in size
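Quantitative HTS format: methyltransferase activity on a biotin-tagged H3K9 peptide is measured by AlphaScreen, using a rabbit anti-monomethyl-H3K9 antibody with streptavidin donor and anti-IgG acceptor beads. Final levels are 20 nM enzyme, 500 nM peptide, 20 uM SAM; 2 h RT.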
JMJD2A Tudor inh: inhibitors of human JMJD2A Tudor domain; O75164; Potency, µM (highest dose often 114 µM), for the others: at the highest dose activity change, negative = inhibition, hits mostly inhibitors; hit rate 4.4% among 390,000; AlphaScreen JMJD2A-Tudor / H3K4me3 peptide binding; further: on the % scale 0 is the no-effect control and ±100 the full control effect; nearly all actives have a fitted effect of over 50% in size
The depositor's hits bear a star; u = inconclusive; x = no result shown; [ ] = another dose, or the depositor's remark. Sampled rows, rich in hits. Any-hit rate of the full collection: about 10%. The call rests on the fitted dose curve; in most records, active means well fitted curve in the direction sought with a large enough effect; inconclusive means small, poorly fitted or top-dose-only effect, or another doubt; inactive means no such curve, though single readings can be large; an effect the other way counts as inactive or inconclusive. Potency means the concentration at half of the fitted maximal effect.

SMILES | GLS inh | BAZ2B inh | HP1b binding inh | G9a block | JMJD2A Tudor inh
O=[N+]([O-])c1ccc(/C=N/Nc2ccnc3cc(Cl)ccc23)o1 | 2% | 28µM* | 32µM* | 40µM* | 40µM*
Nc1nc(-c2ccco2)cs1 | 20% | -5% | 11% | 45µM* | -7%
CCOc1ccc(C(CC(=O)O)NC(=O)COc2ccccc2)cc1OC (stereo not given) | -14% | x | 10% | -36% | -5%
COc1cc(NC(=O)c2ccccc2)c(OC)cc1NC(=O)CN1C(=O)N(C)C2(CCCCC2)C1=O | 8% | u | -22% | 79µM* | u
CC(=O)c1ccc(Oc2nc(-c3cccnc3)nc3ccccc23)cc1 | 8% | -3% | 27% | 5% | 9%
Cn1c(=O)n(C)c2cc(NS(=O)(=O)c3ccc(C(C)(C)C)cc3)ccc21 | -4% | -3% | 14%[57 µM] | u | -4%
COc1ccc(CCNc2nc(-c3ccc(F)cc3)c(CC(=O)O)s2)cc1OC | 11µM* | -30% | u | 7.1µM* | -28%
N#CCCCSc1ncccc1-c1nc2ccccc2[nH]1 | -4% | 3% | 42% | 16µM* | -8%
Cc1cc(C)c2nc(NNC(=O)c3cc(=O)c4ccccc4o3)sc2c1 | 12% | 32µM* | u | 8.9µM* | 56µM*
CCc1nc(SCC(=O)c2ccc3c(c2)OCCO3)c2ccccc2n1 | 2% | 20% | 40% | 8.9µM* | 0%
Cc1ccc2nc(NC(=O)CSc3nccn3-c3ccc(Cl)cc3)sc2c1 | -6% | -4% | 7%[57 µM] | 16%[59 µM] | -27%
COc1ccc(/C=N/Nc2cc(N(C)C)nc(N(C)C)n2)cc1 | -7% | 50µM* | u | 4.5µM* | u
CC(c1ccccc1)N(C)C(=O)CSc1nnc(C2CC2)n1C1CC1 (stereo not given) | 2% | -6% | 25% | 24%[12.7 µM] | -18%
c1ccc(CN2CCN(c3nc4ccccc4n4cnnc34)CC2)cc1 | 1% | -10% | 13% | 50µM* | -28%
COc1ccc(C)cc1NC(=O)c1cc2cc3ccc(C)cc3nc2o1 | x | -7% | x | 4% | x
O=C(/C=C/c1ccco1)N1CCN(c2ncccn2)CC1 | -5% | -35% | 41% | u | -2%
O=[N+]([O-])c1ccc(S(=O)(=O)NCC(c2cccnc2)N2CCOCC2)cc1 (stereo not given) | -3% | x | 33% | -8% | -8%
S=C(NCc1ccccc1)Nc1cccc2cnccc12 | -5% | -23% | -10% | 22µM* | -11%
CCCCN(Cc1ccco1)C(=O)C1CCCN(c2ncnc3c2nc2n3CCCCC2)C1 (stereo not given) | -5% | u | 37% | 79µM* | u
Cc1cc(C)n2c(SCC(O)=C(C#N)c3nc4ccccc4[nH]3)nnc2n1 | -4% | x | -4% | x | -25%
CCOC(=O)CCNC(C(=O)OCC)c1ccccc1 (stereo not given) | 5% | u | u | u | 35µM*
Cn1c(=O)c2[nH]c(N=NNc3ccccc3F)nc2n(C)c1=O | -13% | 20µM* | 20µM* | 1.8µM* | 7.9µM*
O=C(Cc1ccccc1)N/N=C/c1cc(Br)cc(Br)c1O | 20% | 15% | 44% | 45%[2.33 µM] | -16%
CCOC(=O)c1cc(C#N)c(SCC(=O)O)[nH]c1=O | u | u | 12% | u | 32µM*
COc1ccc(NC(=O)CSc2nc3ncccc3[nH]2)cc1OC | x | 3% | 43% | 5%[59 µM] | -3%
SMILES | GLS inh | BAZ2B inh | HP1b binding inh | G9a block | JMJD2A Tudor inh
CSc1ccc(NC(=O)NCCCN2CCN(c3ccccc3F)CC2)cc1 | 26% | u | 11% | -19% | u
Clc1ccc(OCCCn2ccnc2)c(Br)c1 | 10% | 32µM* | 16µM* | 3.5µM* | 5.6µM*
O=C(Nc1nnc(C2CC2)s1)C1Cc2ccccc2CN1C(=O)c1ccco1 (stereo not given) | 0% | 50µM* | u | 20µM* | u
C=CCNCc1cccn1-c1sc2c(c1C#N)CCCC2 | 3% | u | u | u | 3.2µM*
COc1ccc(CNC(=O)C(=O)NCCC2CCCCN2S(=O)(=O)c2ccccc2)cc1 (stereo not given) | 2% | 6% | 20% | 9%[2.33 µM] | -10%
CC(C)N(Cc1cn[nH]c1-c1ccc(-c2ccccc2)cc1)Cc1nccn1C | 7% | 56µM* | u | u | 56µM*
OCc1ccccc1CNCc1ccccc1 | -1% | 6% | 16% | 13%[59 µM] | -12%
CCCCn1c(=O)[nH]c(=O)c2c1nc(-c1cc(Br)ccc1OC)n2C | 6% | -1% | 16% | 18% | -13%
Cc1nc2c(C)cccn2c1C(=O)c1ccccc1 | -1% | -1% | 43% | 0% | 5%
O=C(O)CCN1C(=O)/C(=C\c2cccc(OCC(=O)Nc3ccc(Cl)cc3)c2)SC1=S | 18% | 45µM* | 45µM* | u | -25%[11.4 µM]
O=C(CSc1ccccn1)N1CCN(c2cccc(Cl)c2)CC1 | -5% | -20% | -1% | 2.8µM* | 79µM*
N#Cc1ccccc1OCC(=O)Nc1nc(-c2ccccn2)cs1 | -7% | x | x | x | x
O=C1Nc2ccc(Br)cc2C1=C1CCCCC1 | -15% | -36% | 32% | 22%[0.501 µM] | -31%
CCCOc1ccc2c(c1)C(=NN=C(N)N)c1cc(OCCC)ccc1-2 | 4% | 40µM* | u | u | 28µM*
Cc1ccc(C(=O)NCC(=O)NCCCc2ccccc2)cc1 | 4% | -10% | 11% | -7% | -5%
COc1ccc2nc3oc(C(=O)NC4CCN(Cc5ccccc5)CC4)cc3cc2c1 | -5% | -3% | 36% | 0%[59 µM] | 6%
COc1ccccc1N1CCN(/N=C\c2ccc(C)o2)CC1 | 59% | -8%[57.1 µM] | u | u | -28%
C=C(C)Cn1c(N2CCN(c3ccc(OC)cc3)CC2)nc2c1c(=O)n(C)c(=O)n2C | -3% | u | -9% | 17%[59 µM] | u
CCOC(=O)C1CCCN(CC(O)COc2ccc(OC)cc2C(C)(C)C)C1 (stereo not given) | 10% | 50µM* | 7.9µM* | 13µM* | u
COc1ccc(-n2c(SC)nc(O)c(Cc3ccccc3)c2=O)cc1 | -2% | -9% | 11% | 40µM* | -13%
CCOC(=O)CN1C(=O)CN(c2ccc(C)cc2)C1=O | -13% | 2% | 17% | 4%[59 µM] | -2%
CCOCCOC(=O)c1cccc(NC(=O)OCC)c1 | 1% | -3% | 24% | 6% | 0%
COc1cc(-c2cc(OC)c3c(C)oc(C)c3c(=O)c2)ccc1OC(=O)c1ccccc1Cl | -4% | u | 27% | u | u
CS(=O)(=O)N1CCN(C(=O)NC23CC4CC(CC(C4)C2)C3)CC1 | 2% | 11% | 65% | 5%[12.7 µM] | -7%
O=C(C1=C(O)C(=O)N(CCN2CCOCC2)C1c1cccc(O)c1)c1cc2ccccc2o1 (stereo not given) | 2% | u | 2% | 50µM* | u
COc1cccc(-c2nnc(NC(=O)c3ccc4ncsc4c3)o2)c1 | 1% | 79µM* | 25% | u | -20%
CCOC(=O)c1c(C)[nH]c(N=Nc2ccc(C)cc2C)c1C | 2% | 14µM* | 22µM* | 45µM* | 50µM*
Cc1cccc(Nc2ccc3nonc3c2[N+](=O)[O-])c1C | -4% | 4% | 31% | -12% | 0%
